From PubChem BioAssay
The source made the active and inactive calls.

Experiments:
[1] = tested on: Human papillomavirus type 1a protein E7 (residues 44-93); experiment: small molecules binding HPV E7 44-93 – biochemical, small-molecule microarray, residues 44-93, 635 nm fluorescence, primary screen (AID 1108); settings: fluorescence 635 nm, higher = more signal;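 further: E7 fragment applied at 1 µg/mL in TBST for 1 h at 4 C; score combines spot fluorescence with its signal to noise ratio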
[2] = hepatitis C replication reporter changes, two-sided – Huh7 cells, luciferase reporter, HCV replication inhibitor project, primary screen (AID 1109); settings: Huh7 HCV replicon luciferase reporter, 48 h; higher = more signal;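 further: huh7 hepatoma cells harbouring a luciferase neomycin HCV replicon reporter; luciferase luminescence as measure of HCV replicon replication; test concentration not given here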
[3] = molecular target: Left-right determination factor 2 (Homo sapiens) (UniProt O00292); experiment: small molecules binding LEFTY2 protein – biochemical, small-molecule microarray, 635 nm fluorescence scan, primary screen (AID 1110); settings: higher = more signal
Chain of Left-right determination factor 2 (Homo sapiens) (O00292 whole entry, looked up): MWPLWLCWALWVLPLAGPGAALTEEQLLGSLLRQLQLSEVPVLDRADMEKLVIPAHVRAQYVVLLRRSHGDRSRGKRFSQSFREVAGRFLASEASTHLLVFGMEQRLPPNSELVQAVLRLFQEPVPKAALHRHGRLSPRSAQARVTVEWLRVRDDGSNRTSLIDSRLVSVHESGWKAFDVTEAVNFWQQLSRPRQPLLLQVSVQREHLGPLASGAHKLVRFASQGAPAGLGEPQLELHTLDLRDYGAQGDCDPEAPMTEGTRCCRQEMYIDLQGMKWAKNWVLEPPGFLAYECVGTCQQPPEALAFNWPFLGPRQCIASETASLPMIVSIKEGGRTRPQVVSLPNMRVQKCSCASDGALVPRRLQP

[4] = molecular target: Calmodulin-1 (Homo sapiens) (UniProt P0DP23); experiment: small molecules binding calmodulin-1 with EGTA – biochemical, small-molecule microarray, Cy5-labelled CALM1, profiling panel (AID 1111); settings: Cy5-CALM1 binding fluorescence, higher = more signal;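 further: labelled calmodulin applied in Tris saline Tween buffer holding calcium plus EGTA and DTT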
[5] = molecular target: Calmodulin-1 (Homo sapiens) (UniProt P0DP23); experiment: small molecules binding Ca-loaded calmodulin-1 – biochemical, small-molecule microarray, Cy5-labelled CALM1, plus calcium, artefact control for SMM control-protein annotation, profiling panel (AID 1112); settings: Cy5-CALM1 binding fluorescence, higher = more signal;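 further: score merges spot fluorescence with signal to noise from triplicate slides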
[6] = probe aWnt5a binding to arrayed compounds – biochemical, biotinylated probe, 635/667 nm fluorescence, primary screen (AID 1113); settings: small-molecule microarray, higher = more signal;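 further: score merges 667 nm fluorescence intensity with signal-to-noise per printed feature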
[7] = probe aShh binding to arrayed compounds – biochemical, biotinylated probe, 635/667 nm fluorescence, primary screen (AID 1114); settings: small-molecule microarray, higher = more signal;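 further: probe is biotin-labelled aShh protein from a stem cell growth factor screen; measures binding of labelled protein to compounds printed on the slide; score merges feature fluorescence at 667 nm with signal-to-noise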
[8] = probe aNog binding to arrayed compounds – biochemical, biotinylated probe, 635/667 nm fluorescence, primary screen (AID 1115); settings: small-molecule microarray, higher = more signal;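 further: probe is biotinylated aNog protein used at 0.15 µg/mL for 1 h at 4 C; z-score combines 667 nm fluorescence of each spot with its signal to noise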
[9] = molecular target: Torsin-1A-interacting protein 1 (Homo sapiens) (UniProt Q5JTV8); experiment: compound microarray binding of lysate hLAP1 – cell lysate, small-molecule microarray, COS7 lysate, 635/667 nm fluorescence, primary screen (AID 1116); settings: 635 nm fluorescence, higher = more signal
Chain of Torsin-1A-interacting protein 1 (Homo sapiens) (Q5JTV8 whole entry, looked up): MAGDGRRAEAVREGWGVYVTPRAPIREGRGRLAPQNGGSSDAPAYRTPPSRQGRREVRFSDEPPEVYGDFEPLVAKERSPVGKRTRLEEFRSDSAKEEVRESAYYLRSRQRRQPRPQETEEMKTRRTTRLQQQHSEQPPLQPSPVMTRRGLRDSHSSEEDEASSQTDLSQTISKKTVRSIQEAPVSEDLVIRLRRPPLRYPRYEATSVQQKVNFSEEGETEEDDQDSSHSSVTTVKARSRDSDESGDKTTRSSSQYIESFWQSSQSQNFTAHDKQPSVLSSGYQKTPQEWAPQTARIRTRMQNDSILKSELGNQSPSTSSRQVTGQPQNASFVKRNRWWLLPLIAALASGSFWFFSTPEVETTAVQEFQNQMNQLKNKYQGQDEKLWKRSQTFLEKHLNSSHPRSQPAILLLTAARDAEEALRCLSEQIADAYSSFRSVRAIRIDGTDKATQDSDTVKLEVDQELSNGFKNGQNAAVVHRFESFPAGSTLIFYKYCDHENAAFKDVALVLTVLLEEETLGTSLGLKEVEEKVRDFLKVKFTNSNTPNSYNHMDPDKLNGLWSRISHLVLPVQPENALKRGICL

[10] = molecular target: Alpha-bungarotoxin (Bungarus multicinctus) (UniProt P60615); experiment: compounds binding labelled alpha-BTX control protein – biochemical, small-molecule microarray, Alexa647 label, 635/667 nm fluorescence, artefact control for SMM control protein annotation, profiling panel (AID 1117); settings: alpha-BTX-A647 binding fluorescence, higher = more signal
Chain of Alpha-bungarotoxin (Bungarus multicinctus) (P60615 whole entry, looked up): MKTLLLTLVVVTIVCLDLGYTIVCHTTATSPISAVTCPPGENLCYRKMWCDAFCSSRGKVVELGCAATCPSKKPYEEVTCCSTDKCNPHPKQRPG

Albumin (Bos taurus) = Albumin (Bos taurus) (UniProt P02769); experiment: compounds binding labelled BSA control protein – biochemical, small-molecule microarray, Alexa647 label, 635/667 nm fluorescence, artefact control for SMM control protein annotation, profiling panel (AID 1118); settings: BSA-A647 binding, fluorescence 635 nm, higher = more signal;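 further: score merges 667 nm emission intensity and signal-to-noise per printed compound spot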
Chain of Albumin (Bos taurus) (P02769 whole entry, looked up): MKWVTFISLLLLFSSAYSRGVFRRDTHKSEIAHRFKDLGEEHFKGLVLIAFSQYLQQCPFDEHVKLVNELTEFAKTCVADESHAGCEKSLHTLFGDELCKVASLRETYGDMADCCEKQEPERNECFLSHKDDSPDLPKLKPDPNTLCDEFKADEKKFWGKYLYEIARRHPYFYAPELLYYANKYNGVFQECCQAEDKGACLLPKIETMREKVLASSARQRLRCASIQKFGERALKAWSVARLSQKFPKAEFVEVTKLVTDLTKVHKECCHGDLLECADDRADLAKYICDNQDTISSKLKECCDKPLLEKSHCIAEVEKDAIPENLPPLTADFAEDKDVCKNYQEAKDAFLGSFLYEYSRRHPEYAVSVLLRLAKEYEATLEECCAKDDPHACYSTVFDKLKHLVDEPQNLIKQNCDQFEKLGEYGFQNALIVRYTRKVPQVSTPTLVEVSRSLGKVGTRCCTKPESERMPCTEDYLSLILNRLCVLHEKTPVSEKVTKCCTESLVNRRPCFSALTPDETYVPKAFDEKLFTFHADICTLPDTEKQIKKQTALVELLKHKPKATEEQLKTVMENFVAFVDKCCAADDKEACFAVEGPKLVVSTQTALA

[11] = probe aXIP binding to arrayed compounds – biochemical, NeuroSMM set, 635/667 nm fluorescence, primary screen (AID 1119); settings: small-molecule microarray, higher = more signal, called active from +8 up or from −8 down;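 further: probe is the protein aXip251-270 applied at 1 µg/mL to compound-printed slides; binding of probe to printed compounds measured as 667 nm fluorescence plus signal to noise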
[12] = probe aNOTCH3 binding on compound microarray – biochemical, small-molecule microarray, 635/667 nm fluorescence, primary screen (AID 1120); settings: higher = more signal;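 further: probe is a biotin-tagged antibody raised against NOTCH3 rather than NOTCH3 protein; score merges spot fluorescence near 667 nm with spot signal to noise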
[13] = probe aNOTCH2 binding on compound microarray – biochemical, small-molecule microarray, 635/667 nm fluorescence, primary screen (AID 1121); settings: higher = more signal;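 further: score merges feature fluorescence read at 667 nm with its signal to noise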
[14] = molecular target: Carbonic anhydrase 2 (Homo sapiens) (UniProt P00918); experiment: compounds binding carbonic anhydrase 2 – biochemical, small-molecule microarray, Alexa647-labelled CAII, profiling panel (AID 1122); settings: CAII-A647 binding fluorescence, higher = more signal
[15] = COS7 lysate on small-molecule microarray, probe aHis, 635 nm (AID 1123); settings: COS7 cell lysate, fluorescence, higher = more signal;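 further: z-score combines 667nm fluorescence intensity with signal-to-noise per printed compound spot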
[16] = probe aLAP1 signal on lysate-treated microarray – cell lysate, small-molecule microarray, COS7 lysate, primary screen (AID 1124); settings: probe aLAP1, fluorescence, higher = more signal;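 further: lysate comes from COS7 cells expressing LAP1 and is applied at 0.3 µg/mL; score merges spot fluorescence near 667 nm with signal-to-noise over triplicate slides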
Sam68 (KHDRBS1) = experiment: compounds binding KHDRBS1 protein – biochemical, small-molecule microarray, 635 nm fluorescence, primary screen (AID 1125); settings: higher = more signal;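 further: score merges 667 nm channel intensity with signal to noise over triplicate slides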
[17] = tested on: Chordin-like protein 2 (CHRDL2); experiment: compounds binding chordin-like 2 – biochemical, small-molecule microarray, 635 nm fluorescence, primary screen (AID 1126); settings: fluorescence 635 nm, higher = more signal;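 further: printed compound slides probed with Chrdl2 protein at 4 µg/mL for 1 h at 4 C; score merges 667 nm emission intensity with signal to noise over three replicate slides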
[18] = molecular target: Concanavalin-A (Canavalia ensiformis) (UniProt P02866); experiment: compounds binding concanavalin A lectin – biochemical, small-molecule microarray, Alexa647 label, 635 nm, artefact control for SMM control protein annotation, primary screen (AID 1127); settings: ConA-A647 binding fluorescence, higher = more signal;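 further: z combines 667 nm emission intensity with signal-to-noise across three replicate slides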
Chain of Concanavalin-A (Canavalia ensiformis) (P02866 whole entry, looked up): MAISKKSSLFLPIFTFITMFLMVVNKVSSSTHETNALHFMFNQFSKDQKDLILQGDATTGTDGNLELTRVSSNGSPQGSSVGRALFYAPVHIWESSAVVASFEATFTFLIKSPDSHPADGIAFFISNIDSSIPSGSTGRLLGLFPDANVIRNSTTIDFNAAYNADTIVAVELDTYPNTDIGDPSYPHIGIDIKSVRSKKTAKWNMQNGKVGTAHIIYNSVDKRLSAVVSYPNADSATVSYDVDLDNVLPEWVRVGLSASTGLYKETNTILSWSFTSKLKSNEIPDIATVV

Compound | composite z-score [1] | z-score [2] | composite z-score [3] | composite z-score [4] | composite z-score [5] | composite z-score [6] | composite z-score [7] | composite z-score [8] | composite z-score [9] | composite z-score [10] | composite z-score (Albumin (Bos taurus)) | composite Z-score [11] | composite z-score [12] | composite z-score [13] | composite z-score [14] | composite z-score [15] | composite z-score [16] | composite z-score (Sam68 (KHDRBS1)) | composite z-score [17] | composite z-score [18]
COc1ccc(OC[C@H]2CN3[C@@H](CC[C@@H](C)[C@@H]3c3ccc(Br)cc3)C(=O)O2)cc1 | 0.191 | -0.757 | 0.579 | -0.146 | -0.855 | -0.176 | -0.221 | 0.0121 | 0.5 | 0.641 | 0.197 | 0.281 (inactive) | -0.25 | -0.13 | -0.657 | -0.239 | 0.254 | 0.592 | 0.464 | 0.297
CC(=O)OC[C@H]1O[C@H](CCON=C(C)CCN2CCCc3nc(C)c(C)cc32)C=C[C@@H]1OC(C)=O | 1.33 | -0.186 | 0.686 | -0.191 | -0.947 | -0.0229 | -0.138 | 0.189 | 0.489 | 0.133 | 0.159 | -0.01 (inactive) | 0.121 | -0.0482 | 0.416 | 0.214 | 0.926 | 1.29 | 0.662 | 0.672
C=CC[C@@H]1C=CC(ON=C(C)C)[C@@H](CO)O1 (stereo not given in full) | -1.17 | 0.931 | 0.0335 | -0.253 | 0.0283 | -0.0701 | -0.2 | -0.303 | -0.275 | -0.139 | -0.282 | 0.112 (inactive) | -0.0288 | -0.19 | -0.341 | -0.301 | -0.178 | -1.11 | -0.213 | -0.0875
COc1ccc(O[C@H]2C=C[C@@H](c3ccccc3)O[C@@H]2CON=C2c3cc(OC)ccc3O[C@H](c3cccc(OC)c3)[C@H]2O)cc1 | -0.382 | -1.78 | 0.804 | -0.0756 | 0.335 | -0.0735 | 0.296 | -0.106 | 0.399 | 0.328 | 0.322 | -0.222 (inactive) | -0.122 | -0.255 | 0.417 | 0.567 | 1.15 | 0.164 | 0.171 | -0.996
CC(C)[C@H](NC(=O)OC(C)(C)C)[C@@H](O)CC(=O)C(C)(C)C | 0.223 | 0.515 | -0.1 | -0.32 | -0.748 | -0.18 | -0.24 | 0.237 | 0.161 | 0.302 | -0.269 | -0.382 (inactive) | -0.178 | -0.152 | -0.163 | 0.163 | -0.0769 | -0.0938 | 0.591 | 0.188
CCN1C(=O)[C@H]2[C@H]3[C@H](O)[C@H](O)CC(=NO[C@H](C)c4cn([C@@H]5COC[C@H]5O)nn4)[C@@H]3CC[C@H]2C1=O | -0.137 | -0.936 | 0.684 | -0.3 | -0.4 | -0.0445 | -0.291 | 0.0043 | -0.0938 | -0.23 | 0.0418 | -0.115 (inactive) | -0.0948 | -0.04 | -0.281 | 0.151 | -0.0932 | 0.126 | 0.244 | -0.0703
C#CCCCON=C1C[C@@H](O)[C@@H](O)[C@@H]2[C@@H]3C(=O)N(C[C@@H]4CCCO4)C(=O)[C@@H]3CC[C@@H]12 | 0.578 | 0.367 | 0.386 | -0.358 | -0.129 | -0.0865 | -0.153 | 0.223 | -0.0438 | 0.506 | 0.211 | -0.294 (inactive) | -0.047 | -0.0614 | 0.406 | 0.31 | 0.221 | 0.254 | 0.264 | 0.842
COCCNC(=O)OCC1CCCC2(CC(OC(=O)NCc3cccc4ccccc34)CC(CCC(=O)N[C@@H](C)C(=O)OC)O2)O1 (stereo not given in full) | 1.35 | -0.942 | 0.781 | 0.171 | -0.62 | -0.144 | -0.0006 | -0.256 | 0.002 | 0.801 | 0.0307 | 0.59 (inactive) | -0.0362 | -0.14 | 0.262 | 1.12 | -0.107 | 1.3 | 0.665 | 1.03
CO[C@@H]1[C@H](O)CO[C@H]1C=Cc1ccccc1 | 0.258 | -0.696 | 0.509 | -0.0028 | -0.144 | 0.0078 | -0.16 | -0.0563 | 0.0195 | 0.241 | 0.24 | -0.173 (inactive) | -0.127 | -0.0956 | 0.405 | 0.402 | 0.388 | 0.243 | 0.144 | 0.17
CC(C)(C)N1C(=O)[C@H]2[C@@H]3C(=CC[C@H]2C1=O)C(=O)[C@H]1O[C@H]1[C@H]3O | -2.12 | -4.79 | 0.341 | -1.08 | -1.48 | -0.0735 | -0.273 | -0.571 | -0.139 | -0.0321 | 0.0159 | 0.321 (inactive) | -0.0976 | -0.154 | -0.444 | -0.511 | -0.058 | -0.657 | 1.04 | -0.721
COC(=O)[C@@H]1CC[C@H](C)[C@@H](c2ccc(Br)cc2)N1C[C@H](O)CN=[N+]=[N-] | 0.0343 | -0.0104 | 0.346 | 0.0364 | 0.123 | 0.14 | -0.0243 | -0.183 | -0.133 | 0.426 | 0.0539 | 0.486 (inactive) | -0.0219 | -0.12 | -0.109 | 0.653 | 0.475 | -0.0747 | 0.101 | -0.35
